Results: PubChem BioAssay (Tox21)
Values without a mark were called inactive. Records with an inconclusive call do not appear. Where a call stands in place of a potency, no number is given. The source made the active and inactive calls. Unless noted, the call rests on the fitted dose curve; in most records, active means well fitted curve in the direction sought with a large enough effect in the repeat runs; inconclusive means weak or mixed curves; inactive means no such curve, though single readings can be large; an effect the other way counts as inactive or inconclusive.

Legend:
[1] = qHTS assay to identify small molecule antagonists of the constitutive androstane receptor (CAR) signaling pathway - cell viability counter screen (AID 1224837); further: nearly all actives have a fitted effect of over 45% in size; further: potency means the concentration at half of the fitted maximal effect
Procedure, shortened: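 Counter screen run in HepG2-CYP2B6-hCAR cells: 4 hr settle, compound titration (15 concentrations) with 50 nM CITCO, 23 hr at 37 C/5% CO2, CellTiter-Fluor fluorescence.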

[2] = qHTS assay to identify small molecule antagonists of the estrogen related receptor signaling pathway with the pleiotropic PPARgamma coactivator (PGC) from Tox21 10K library - cell viability counter screen (AID 1224840; active means well fitted cell-killing curve with a large enough effect in the repeat runs, not every such curve was filed as active; further: nearly all actives have a fitted effect of over 40% in size)
Procedure, shortened: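 Following seeding of 2,000 PGC/ERR cells/well and 6 hours' incubation, test compounds were delivered in DMSO. The plates then sat 17.5 hours at 37 C before a fluorogenic live-cell protease reagent (CellTiter-Fluor) was read after 30 min.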

[3] = qHTS assay to identify small molecule antagonists of the estrogen related receptor signaling pathway with the pleiotropic PPARgamma coactivator (PGC) from Tox21 10K library (AID 1224841; call rule not given here; further: actives are mostly falling curves and most rising ones were filed inactive; nearly all actives have a fitted effect of over 50% in size)
Procedure, shortened: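 qHTS antagonist format: PGC/ERR cells, 2k/well, compound in DMSO by pin transfer after 6 h attachment, 18 h treatment at 37 C, One-Glo luminescence read at 30 min.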

[4] = qHTS assay to identify small molecule agonists of the estrogen related receptor signaling pathway with the pleiotropic PPARgamma coactivator (PGC) from Tox21 10K library (AID 1224842); further: nearly all actives have a fitted effect of over 15% in size; further: potency means the concentration at half of the fitted maximal effect
Procedure, shortened: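 Luminescence from One-Glo (30 min, room temperature) measured after PGC/ERR cells had 18 h at 37 C with pinned compound (23 nL in DMSO). Cells had been seeded at 2,000 per well and pre-incubated 6 h.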

[5] = qHTS assay to identify small molecule agonists of the hypoxia (HIF-1) signaling pathway - cell viability counter screen (AID 1224844; calls by dose curve; further: nearly all actives have a fitted effect of over 50% in size; further: potency means the concentration at half of the fitted maximal effect)
Procedure, shortened: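 Cells (HRE-bla ME-180, 2,000 per well) sat 5 hrs at 37C, got compound for 17 hrs, were read for CCF4-AM FRET, and were finally lysed with CellTiter-Glo for a 30 min room-temperature luminescence read.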

[6] = qHTS assay to identify small molecule agonists of H2AX (AID 1224845; active means well fitted activation curve with a large enough effect in the signal ratio in the repeat runs, not every such curve was filed as active; the % refers to the signal ratio)
Procedure, shortened: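 Phospho-H2AX Ser139 measured by HTRF (ex 320 nm; em 665 and 620 nm) after 24 hr antibody incubation. Compounds, 15 concentrations, 0.76% DMSO, were applied to CHO-K1 cells for 3hr at 37C before lysis.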

[7] = qHTS assay to identify small molecule agonists of the hypoxia (HIF-1) signaling pathway (AID 1224846; active means well fitted activation curve with a large enough effect in the signal ratio in the repeat runs, not every such curve was filed as active; the % refers to the signal ratio)
Procedure, shortened: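 A low-serum medium (0.5% dialyzed FBS) holding 2,000 HRE-bla ME-180 cells per well is preincubated for 5 hrs, dosed with compounds by pintool, and kept a further 17 hrs at 37C, 5% CO2 before CCF4-AM FRET detection of beta-lactamase.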

[8] = qHTS assay to identify small molecule agonists of H2AX - cell viability counter screen (AID 1224847; calls by dose curve; further: nearly all actives have a fitted effect of over 30% in size; further: potency means the concentration at half of the fitted maximal effect)
Procedure, shortened: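 Counter-screen for viability: CellTiter-Glo ATP luminescence read after 3 h compound treatment (15-point titration, 0.76% DMSO final) of CHO-K1 cells at 37C, with 30 min room-temperature reagent incubation.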

[9] = qHTS assay to identify small molecule antagonists of the estrogen related receptor (ERR) signaling pathway from Tox21 library (AID 1224848); further: nearly all actives have a fitted effect of over 50% in size; further: potency means the concentration at half of the fitted maximal effect
Procedure, shortened: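 Antagonist-mode screen of the Tox21 10K library in an NTP-provided ERR reporter cell line; 18 h compound exposure at 37 C, luminescence measured with ONE-Glo.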

[10] = qHTS assay to identify small molecule agonists of the estrogen related receptor (ERR) signaling pathway from Tox21 library (AID 1224849; calls by dose curve; further: nearly all actives have a fitted effect of over 15% in size); details: ERR reporter cell line, ONE-Glo luciferase, 18 h
Procedure, shortened: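 Screening used an NTP-provided ERR luciferase cell line. Compounds in DMSO were added 6 h after seeding and left 18 h at 37 C before a 30 min ONE-Glo step and luminescence reading.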

[11] = qHTS RealTime-Glo MT Cell Viability Assay in HEK293 cells - 32 hour (AID 1224868); further: top concentration of the series differs between compounds; nearly all actives have a fitted effect of over 50% in size
Procedure, shortened: (§1)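 Viability tracked continuously by luminescence as live cells reduce a prosubstrate for NanoLuc; HEK293 cells preincubated 5 h, compound-treated at 37 C, and read at 0, 8, 16, 24, 32 and 40 h.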

[12] = qHTS RealTime-Glo MT Cell Viability Assay in HepG2 cells - 40 hour (AID 1224870); further: nearly all actives have a fitted effect of over 50% in size
Procedure, shortened: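 Real-time viability: cells seeded at 600 per well together with NanoLuc and cell-permeant prosubstrate, compounds added after 5 h incubation. Luminescence tracked at 0, 8, 16, 24, 32 and 40 h of exposure.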

[13] = A CellTox Green Cytotoxicity Assay to monitor cytotoxicity in HEK293 cells - 40 hour (AID 1224871); further: nearly all actives have a fitted effect of over 45% in size
Procedure, shortened: (§2)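 Fluorescence intensity, read at 0, 8, 16, 24, 32 and 40 h of compound treatment, reflected dye binding to DNA of dead HEK293 cells; compounds (23 nL, DMSO) were added 5 h after plating cells with reagent.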

[14] = target: Thyrotropin receptor (Homo sapiens) (UniProt P16473); test: qHTS assay to identify small molecule agonists of the thyroid stimulating hormone receptor (TSHR) signaling pathway (AID 1224843; calls by dose curve; further: nearly all actives have a fitted effect of over 45% in size)
Procedure, shortened: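 Screening of the Tox21 10K collection used HEK293 cells engineered with TSHR at 800 cells per well. After a 30-min room-temperature compound exposure, HTRF cAMP reagents were added and fluorescence recorded 1 h later.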

[15] = qHTS RealTime-Glo MT Cell Viability Assay in HepG2 cells - 24 hour (AID 1224867); further: nearly all actives have a fitted effect of over 50% in size
Procedure, shortened: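 Viability was tracked continuously by NanoLuc luminescence from prosubstrate reduced by living HepG2 cells, at successive time points over 40 h of compound exposure. Cells with reagent were preincubated 5 h at 37 °C before compound addition.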

[16] = A CellTox Green Cytotoxicity Assay to monitor cytotoxicity in HEK293 cells - 0 hour (AID 1224869); further: nearly all actives have a fitted effect of over 50% in size
Procedure, shortened: as §2

[17] = qHTS RealTime-Glo MT Cell Viability Assay in HEK293 cells - 16 hour (AID 1224872)
Procedure, shortened: as §1

[18] = target: Nuclear receptor subfamily 1 group I member 3 (Homo sapiens) (UniProt Q14994); test: qHTS assay to identify small molecule antagonists of the constitutive androstane receptor (CAR) signaling pathway (AID 1224838);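 further: HepG2 cells stably expressing hCAR with CYP2B6 luciferase reporter stimulated by CITCO; nearly all actives have a fitted effect of over 40% in size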
Procedure, shortened: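 Cell line: HepG2 double-stable for hCAR and CYP2B6-2.2kb reporter. Agonist: CITCO, 50 nM final. Compounds: 15 concentrations, 24 h, 37 C. Detection: ONE-Glo luminescence.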

Thyrotropin receptor (Homo sapiens), sequence (P16473 whole entry, looked up): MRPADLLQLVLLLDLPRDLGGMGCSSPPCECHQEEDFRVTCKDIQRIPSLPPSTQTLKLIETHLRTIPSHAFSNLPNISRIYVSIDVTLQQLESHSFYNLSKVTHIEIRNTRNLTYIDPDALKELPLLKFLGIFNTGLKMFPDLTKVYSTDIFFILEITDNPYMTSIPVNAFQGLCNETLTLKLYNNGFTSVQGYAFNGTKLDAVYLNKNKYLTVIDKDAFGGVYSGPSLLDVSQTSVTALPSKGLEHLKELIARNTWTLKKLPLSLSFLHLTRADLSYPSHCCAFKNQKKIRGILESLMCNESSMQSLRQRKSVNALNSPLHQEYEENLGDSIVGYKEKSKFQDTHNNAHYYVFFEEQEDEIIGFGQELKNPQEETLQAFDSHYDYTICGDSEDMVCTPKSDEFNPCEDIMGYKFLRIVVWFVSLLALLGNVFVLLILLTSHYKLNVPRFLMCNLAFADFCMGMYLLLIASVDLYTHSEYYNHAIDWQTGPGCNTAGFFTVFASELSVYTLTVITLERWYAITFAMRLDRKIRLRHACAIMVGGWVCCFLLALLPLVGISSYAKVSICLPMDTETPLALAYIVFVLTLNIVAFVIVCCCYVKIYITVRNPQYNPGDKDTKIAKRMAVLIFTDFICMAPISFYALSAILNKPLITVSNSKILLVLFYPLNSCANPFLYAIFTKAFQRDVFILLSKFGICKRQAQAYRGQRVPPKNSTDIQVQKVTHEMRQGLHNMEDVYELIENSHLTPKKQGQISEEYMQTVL
Nuclear receptor subfamily 1 group I member 3 (Homo sapiens), sequence (Q14994 whole entry, looked up): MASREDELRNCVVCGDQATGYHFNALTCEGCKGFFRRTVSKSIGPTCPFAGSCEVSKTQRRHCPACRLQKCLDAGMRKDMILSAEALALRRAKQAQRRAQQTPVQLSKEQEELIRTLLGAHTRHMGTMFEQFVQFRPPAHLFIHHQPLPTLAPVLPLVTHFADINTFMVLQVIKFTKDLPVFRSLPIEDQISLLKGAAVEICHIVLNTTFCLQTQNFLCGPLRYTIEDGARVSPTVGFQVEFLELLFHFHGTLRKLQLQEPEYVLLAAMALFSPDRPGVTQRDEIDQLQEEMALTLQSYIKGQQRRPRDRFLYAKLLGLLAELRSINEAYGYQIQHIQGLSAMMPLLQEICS

SMILES | Potency [1] | Potency [2] | Potency [3] | Potency [4] | Potency [5] | Potency [6] | Potency [7] | Potency [8] | Potency [9] | activity change, positive = activation ([10]; at 92.4 µM (top of the series)) | Potency [11] | Potency [12] | Potency [13] | Potency [14] | Potency [15] | Potency [16] | Potency [17] | Potency [18] | activity change, positive = activation ([10]; at 42.5 µM (top of the series))
Cc1ccc(C)cc1 | inactive | inactive | inactive | inactive | inactive | inactive | inactive | inactive | inactive | 0.373% | inactive | inactive | inactive |  |  |  |  |  | 
O[C@@H]([C@H](O)[C@H](O)CBr)[C@H](O)CBr | inactive | inactive |  |  | inactive | inactive | inactive | inactive |  |  | inactive | inactive | inactive | inactive | inactive | inactive | inactive |  | 
Cc1cc(=O)oc2cc(O)cc(O)c12 | inactive | inactive |  |  |  |  |  |  |  | -20.6% | inactive | inactive |  | inactive | inactive |  |  | inactive | 
CC(C)=CCNc1ncnc2c1ncn2[C@@H]1O[C@H](CO)[C@@H](O)[C@H]1O | 3.35 µM (active) | inactive | inactive | 5.96 µM (active) | 8.49 µM (active) |  |  | 1.96 µM (active) | 10.6 µM (active) |  |  | inactive | inactive | inactive | inactive | inactive | inactive |  | -51%
